From PubChem BioAssay AID1159580 (chemical genetic matrix, 2015)
The campaign covered roughly 5,500 compounds. About 2,000 (36%) were called active. Another 18% or so got no clear call; they are omitted. This is one part of the list. Values without a mark were called inactive. Cut-off read from the data, not from the text of the source: active = normalized growth mostly below about 0.91 (no sharp cut-off); inconclusive = no clear call, values can overlap the other calls; inactive = mostly above about 0.92.

Test: chemical genetic growth profiling, strain panel (AID 1159580);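 note: tested at 20 µM; growth read once vehicle control cultures reached saturation at 30 °C; 1 = growth at the plate median or of vehicle wells; lower values mean less growth of the strain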
Details: S. cerevisiae deletion strains, growth OD

## COc1ccc2c(c1)OCc1c-2oc2cc(OC)ccc12
Locus YJR075W, strain HOC1, stronger effect = lower value
  normalized growth: 0.898
Locus YKL009W, strain mrt4, stronger effect = lower value
  normalized growth: 1.02
Locus YKL068W, stronger effect = lower value
  normalized growth: 1.01
Locus YKL085W, strain MDH1 (second series), stronger effect = lower value
  normalized growth: 0.984
Locus YKL085W, strain MDH1, stronger effect = lower value
  normalized growth: 0.984
Locus YKL160W, strain elf1, stronger effect = lower value
  normalized growth: 0.748 (active)
Locus YKL190W, strain CNB1, stronger effect = lower value
  normalized growth: 1
Locus YKR001C, strain vps1, stronger effect = lower value
  normalized growth: 0.777 (active)
Locus YKR026C, strain gcn3, stronger effect = lower value
  normalized growth: 0.988
Locus YKR091W, strain srl3, stronger effect = lower value
  normalized growth: 0.987
Locus YLL001W, strain dnm1, stronger effect = lower value
  normalized growth: 0.871 (active)
Locus YLL041C, strain sdh2, stronger effect = lower value
  normalized growth: 0.972
Locus YLR027C, strain aat2, stronger effect = lower value
  normalized growth: 0.8 (active)
Locus YLR039C, strain RIC1, stronger effect = lower value
  normalized growth: 0.446 (active)
Locus YLR058C, strain SHM2, stronger effect = lower value
  normalized growth: 0.936
Locus YLR102C, strain apc9, stronger effect = lower value
  normalized growth: 1.01
Locus YLR113W, strain HOG1, stronger effect = lower value
  normalized growth: 0.928
Locus YLR221C, strain rsa3, stronger effect = lower value
  normalized growth: 0.762 (active)
Locus YLR258W, strain gsy2, stronger effect = lower value
  normalized growth: 0.895 (active)
Locus YLR262C, strain YPT6 (second series), stronger effect = lower value
  normalized growth: 0.387 (active)
Locus YLR262C, strain YPT6, stronger effect = lower value
  normalized growth: 0.505 (active)
Locus YLR268W, strain sec22, stronger effect = lower value
  normalized growth: 0.966
Locus YLR320W, strain mms22, stronger effect = lower value
  normalized growth: 0.625 (active)
Locus YLR330W, strain CHS5, stronger effect = lower value
  normalized growth: 0.929
Locus YLR342W, strain FKS1 (second series), stronger effect = lower value
  normalized growth: 0.796
Locus YLR342W, strain FKS1, stronger effect = lower value
  normalized growth: 0.73 (active)
Locus YLR357W, strain rsc2, stronger effect = lower value
  normalized growth: 0.909
Locus YLR370C, strain arc18, stronger effect = lower value
  normalized growth: 0.94
Locus YLR371W, strain rom2, stronger effect = lower value
  normalized growth: 1.01
Locus YLR384C, strain iki3, stronger effect = lower value
  normalized growth: 1.01
Locus YLR418C, strain cdc73, stronger effect = lower value
  normalized growth: 0.901
Locus YML016C, strain PPZ1, stronger effect = lower value
  normalized growth: 0.978
Locus YML032C, strain rad52, stronger effect = lower value
  normalized growth: 0.959
Locus YML120C, strain ndi1, stronger effect = lower value
  normalized growth: 0.842 (active)
Locus YML124C, strain tub3, stronger effect = lower value
  normalized growth: 1.01
Locus YMR058W, strain fet3, stronger effect = lower value
  normalized growth: 0.699 (active)
Locus YMR078C, strain ctf18, stronger effect = lower value
  normalized growth: 1.01
Locus YMR125W, strain sto1, stronger effect = lower value
  normalized growth: 0.877 (active)
Locus YMR129W, stronger effect = lower value
  normalized growth: 0.985
Locus YMR205C, strain PFK2, stronger effect = lower value
  normalized growth: 0.694 (active)
Locus YMR223W, strain ubp8, stronger effect = lower value
  normalized growth: 1.01
Locus YMR231W, strain pep5, stronger effect = lower value
  normalized growth: 0.912 (active)
Locus YMR263W, strain SAP30, stronger effect = lower value
  normalized growth: 0.954
Locus YMR307W, strain GAS1, stronger effect = lower value
  normalized growth: 1
Locus YNL067W, strain RPL9B, stronger effect = lower value
  normalized growth: 0.92
Locus YNL071W, strain lat1, stronger effect = lower value
  normalized growth: 0.502 (active)
Locus YNL153C, strain GIM3, stronger effect = lower value
  normalized growth: 0.968
Locus YNL183C, strain NPR1, stronger effect = lower value
  normalized growth: 0.888
Locus YNL209W, strain ssb2, stronger effect = lower value
  normalized growth: 0.965
Locus YNL233W, strain BNI4, stronger effect = lower value
  normalized growth: 0.9
Locus YNL248C, strain rpa49, stronger effect = lower value
  normalized growth: 0.894
Locus YNL250W, strain rad50, stronger effect = lower value
  normalized growth: 1.03
Locus YNL271C, strain bni1, stronger effect = lower value
  normalized growth: 1.01
Locus YNL298W, strain CLA4, stronger effect = lower value
  normalized growth: 1.03
Locus YNL307C, strain MCK1, stronger effect = lower value
  normalized growth: 0.858 (active)
Locus YNL322C, strain KRE1 (second series), stronger effect = lower value
  normalized growth: 0.955
Locus YNL322C, strain KRE1, stronger effect = lower value
  normalized growth: 0.874 (active)
Locus YNR049C, strain mso1, stronger effect = lower value
  normalized growth: 1
Locus YNR052C, strain pop2, stronger effect = lower value
  normalized growth: 1.02
Locus YOL012C, strain htz1
  normalized growth: 0.977
Locus YOL147C, strain pex11, stronger effect = lower value
  normalized growth: 1.01
Locus YOR001W, strain rrp6, stronger effect = lower value
  normalized growth: 0.896
Locus YOR061W, strain CKA2, stronger effect = lower value
  normalized growth: 1
Locus YOR069W, strain VPS5, stronger effect = lower value
  normalized growth: 0.956
Locus YOR070C, strain gyp1, stronger effect = lower value
  normalized growth: 0.836 (active)
Locus YOR080W, strain dia2, stronger effect = lower value
  normalized growth: 1
Locus YOR083W, strain WHI5, stronger effect = lower value
  normalized growth: 0.812 (active)
Locus YOR106W, strain vam3, stronger effect = lower value
  normalized growth: 0.822 (active)
Locus YOR136W, strain idh2, stronger effect = lower value
  normalized growth: 1
Locus YOR144C, strain elg1, stronger effect = lower value
  normalized growth: 0.991
Locus YOR184W, strain ser1, stronger effect = lower value
  normalized growth: 0.821 (active)
Locus YOR231W, strain MKK1, stronger effect = lower value
  normalized growth: 0.938
Locus YOR265W, strain rbl2, stronger effect = lower value
  normalized growth: 0.928 (active)
Locus YOR270C, strain vph1, stronger effect = lower value
  normalized growth: 0.476 (active)
Locus YOR290C, strain snf2, stronger effect = lower value
  normalized growth: 0.834 (active)
Locus YOR316C, strain cot1, stronger effect = lower value
  normalized growth: 1.02
Locus YPL051W, strain arl3, stronger effect = lower value
  normalized growth: 0.677 (active)
Locus YPL078C, strain atp4, stronger effect = lower value
  normalized growth: 0.764 (active)
Locus YPL106C, strain sse1, stronger effect = lower value
  normalized growth: 0.969
Locus YPL240C, strain hsp82, stronger effect = lower value
  normalized growth: 0.915 (active)
Locus YPL256C, strain CLN2, stronger effect = lower value
  normalized growth: 0.95
Locus YPR119W, strain clb2, stronger effect = lower value
  normalized growth: 0.998
Locus YPR141C, strain kar3, stronger effect = lower value
  normalized growth: 1.03
Locus YPR163C, strain tif3, stronger effect = lower value
  normalized growth: 1
Locus YPR167C, strain met16, stronger effect = lower value
  normalized growth: 0.992
Strain wtn01, stronger effect = lower value
  normalized growth: 0.983
